PubChem BioAssay (NCATS)
Several values for one entry are separate records, joined by “and”; a condition that tells them apart may be missing. Equal values may be shown once. Results filed as inconclusive are left out. Where a structure was tested more than once in an assay, its records may differ in their call. A number with no mark means an inactive call. Activity calls are given as the source filed them. The call rests on the fitted dose curve; in most records, active means well fitted inhibition curve with a large enough effect; inconclusive means small, poorly fitted or top-dose-only effect; inactive means flat fitted curve, though single readings scatter.

How the values were obtained:
[1] = Drug repurposing screens with cells derived from glioblastoma tumor samples (AID 1345199); details: GBM patient neurospheres viability, ATP luminescence, 48 h; further: nearly all actives have a fitted effect of over 40% in size
How it was run: (§1)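 Primary testing used CD133+ neurospheres from four GBM patients, seven concentrations, 48 h exposure and ATP-based viability; confirmation added three slower-growing patient lines.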

[2] = system: astro; assay: as above; details: viability, ATP luminescence, 48 h; series mostly up to 45.9 µM
How it was run: as §1

[3] = at 45.9 µM (top of the series), tumour line B
[4] = at 45.9 µM (top of the series), tumour line D
[5] = at 46 µM (top of the series), tumour line A
[6] = at 46.1 µM (top of the series), tumour line C
On the % scale 0 is the no-effect control and ±100 the full control effect; potency means the concentration at half of the fitted maximal effect.

## CCN(CC)C(=O)/C(Cl)=C(\C)OP(=O)(OC)OC
[1]; [3]
  activity, negative = cell killing: 1.79%
[1]; [4]
  activity, negative = cell killing: -19.8%
[1]; [5]
  activity, negative = cell killing: -32%
[1]; [6]
  activity, negative = cell killing: 1.99%
[2]
  Potency: inactive

## CCCCC[C@@H](O)C1C(=O)OC(C)[C@H](O)/C=C/C=C/C=C/C=C/C=C(\C)C(O)C(O)C(O)C[C@H](O)C[C@H](O)C[C@H](O)C[C@H](O)C[C@@H]1O (some centres not stated)
[1]; [3]
  activity, negative = cell killing: -7.45% and 7.1%
[1]; [4]
  activity, negative = cell killing: 14.9% and -7.76%
[1]; [5]
  activity, negative = cell killing: -18.3% and -29%
[1]; [6]
  activity, negative = cell killing: -15.7% and -7.35%
[2]
  Potency: inactive

## O=C1C[C@@H]2OCC=C3CN4CC[C@]56c7ccccc7N1[C@H]5[C@H]2[C@H]3C[C@H]46 (tested in a mixture with another compound)
[1]; [3]
  activity, negative = cell killing: -8.18% and -6.54%
[1]; [4]
  activity, negative = cell killing: -14.5% and -6.5%
[1]; [6]
  activity, negative = cell killing: 1.96% and -18.9%
[1]; tumour line A
  Potency: 20 µM (active)
[2]
  Potency: inactive

## CCN(CC)C(=O)N[C@H]1C[C@@H]2c3cccc4[nH]cc(c34)C[C@H]2N(C)C1
[1]; [3]
  activity, negative = cell killing: -22.5%
[1]; [4]
  activity, negative = cell killing: -14.1%
[1]; [6]
  activity, negative = cell killing: -20.3%
[1]; tumour line A
  Potency: 22.4 µM (active)
[2]
  Potency: inactive

## CC(N)Cc1ccc(O)cc1 (configuration not stated)
[1]; [3]
  activity, negative = cell killing: -3.82%
[1]; [4]
  activity, negative = cell killing: -1.1%
[1]; [5]
  activity, negative = cell killing: -18.1%
[1]; [6]
  activity, negative = cell killing: 5.3%
[2]
  Potency: inactive

## N#CC(C#N)=Cc1cc(O)c(O)c(O)c1
[1]; [3]
  activity, negative = cell killing: -27.1%
[1]; tumour line D
  Potency: 12.6 µM (active)

## CCNC(C)Cc1cccc(C(F)(F)F)c1 (configuration not stated)
[1]; [3]
  activity, negative = cell killing: -2.98%
[1]; [4]
  activity, negative = cell killing: -5.81%
[1]; [5]
  activity, negative = cell killing: -19.5%
[1]; [6]
  activity, negative = cell killing: -4.96%
[2]
  Potency: inactive

## [S]=[Sb](=[S])[S][Sb](=[S])=[S]
[1]; [3]
  activity, negative = cell killing: -4.98%
[1]; [4]
  activity, negative = cell killing: -5.67%
[1]; [5]
  activity, negative = cell killing: -28.3%
[1]; [6]
  activity, negative = cell killing: -1.84%
[2]
  Potency: inactive

## C=C[C@H]1CN2CC[C@H]1C[C@H]2[C@H](OC(=O)OCC)c1ccnc2ccc(OC)cc12
[1]; [3]
  activity, negative = cell killing: -6.26%
[1]; [4]
  activity, negative = cell killing: -11.2%
[1]; [6]
  activity, negative = cell killing: 18.3%
[1]; tumour line A
  Potency: 10 µM (active)
[2]
  Potency: inactive
